Test results reported in ChEMBL document CHEMBL3988442, “University of Dundee, Small-Polar-MMV Screening Library” (2021).

Biological target: AMP-activated protein kinase, AMPK (Homo sapiens) (UniProt P54646+O43741+P54619+Q9UGJ0+Q9Y478+Q13131+Q9UGI9)
Assay: AMP-dependent Kinase enzyme assay. An in vitro enzyme assay that detects ADP turnover that is directly proportional to AMPK activity. This uses naive AMPK that is activated during the assay with MK-8722
Format: functional
Parameters: scale not given: direction of the effect not stated beside the values
Settings: 30 µM

SMILES	Percent Effect
Cc1nc2n(n1)CC(NCc1c(Cl)ccc3cccnc13)CC2 (stereo not given)	11.7%
CC1CN(c2ncnc3sccc23)CCN1c1nccs1 (stereo not given)	16.9%
Cc1ccc(N2CCCC(N(C)c3nn4cc(C)nc4s3)C2)nn1 (stereo not given)	33%
C[C@@H]1CN(c2ccc(C#N)cn2)CC[C@@]1(O)C1CCOCC1	-1.81%
CCC(CNC(=O)CCn1cncn1)N1CCc2ccccc2C1 (stereo not given)	1.86%
CS(=O)(=O)NC(=O)c1ccn(-c2ccccc2Cl)n1	9.09%
Cc1nc(CNCc2cccc(OC34CCCN(CC3)C4)c2)n[nH]1 (stereo not given)	-7.43%
CCN(C(=O)CN1CCCC1c1c(C)nn(C)c1OC)C1CC1 (stereo not given)	3.98%
CCOc1ccccc1C(C(=O)O)N(C)Cc1nnc(C)o1 (stereo not given)	4.89%
O=C1CC2(CCCC2)CC(=O)N1CCn1cnnc1	5.88%
CCNC(=O)C1CCN(Cc2ccc(C(=O)Nc3nnc(C)s3)cc2)C1 (stereo not given)	-2.87%
CCSc1cccc(NCc2cccnc2)c1	-1.67%
Cc1ccc(N2C[C@@H]3CN(C(=O)NC4CCCC4)C[C@]3(C(=O)O)C2)nn1	-1.71%
CCn1nc(C)c(C(=O)N2C[C@@H](CN(C)CCOC)[C@@H](CO)C2)c1C	-7.64%
COCCN(C)c1cnn(C)c(=O)c1Br	-10.9%
Cc1cc(C[S+]([O-])Cc2ccccc2C)no1 (stereo not given)	5.62%
CN(C)CCN(Cc1ccc(F)cc1)C(=O)c1ccn(C)c(=O)c1	9.83%
Clc1cc(NCc2ncc[nH]2)nc2[nH]ccc12	24.1%
Cc1ccc(-c2nc(CC3CCN(C)CC3)no2)cc1N1CCNC1=O	11.1%
COc1ccccc1N1CCN(C(=O)CCc2nncn2C)C(C)C1 (stereo not given)	24.5%
